# Laboratory results: PubChem BioAssay AID626 (Vanderbilt High Throughput Screening Facility, 2007)
# The whole screen tested about 64,000 compounds, of which about 1,900 (3%) were called active. Shown is part of a subset that was picked to be rich in actives. Values without a mark were called inactive.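 How the source made its calls: active means fluorescence rise, raw or as B-score row- and column-corrected plate score, outside the 99.7% band of its plate's samples, either direction; inactive means the rest.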
# System: Muscarinic acetylcholine receptor M1
# Assay: direct activation of M1 receptor calcium signal – CHO-M1 cells, Fluo-4 calcium, agonist mode, primary screen (AID 626)
# Conditions: Fluo-4 calcium fluorescence, at 10 µM, hits give high values
row,Structure (SMILES),B-score
1,CN1C(=O)c2ccc(NC(=O)c3c(F)c(F)c(F)c(F)c3F)cc2C1=O,4.34 (active)
2,COCCn1c(-c2ccc(OC)c(OC)c2)nc2ccccc21,0.157
3,CCCS(=O)(=O)N1CCC(C(=O)NCCc2ccc(OC)c(OC)c2)CC1,-0.16
4,Cc1noc(C)c1CSc1nc2cc(S(=O)(=O)N3CCOCC3)ccc2o1,-0.0272
5,COC(=O)Cn1cc(C(=O)c2cccs2)c2ccccc21,-0.298
6,O=C(CSc1nnc(-c2ccco2)n1Cc1ccccc1)NC(=O)NCc1ccco1,2.23 (active)
7,COc1ccc(N2CCN(C(=O)CSc3nc4cc(OC)c(OC)cc4cc3C#N)CC2)cc1,-0.487
8,COc1ccc(C)cc1NC(=O)c1[nH]c(C)c(C(C)=O)c1C,1.04
9,C/C(=C(\C#N)C(=O)NCCCN1CCOCC1)N(C)C,0.122
10,CCC(C)NC(=O)C1CCC(=O)N1Cc1ccc(C)cc1 (stereo not drawn),-0.196
11,COc1ccc(-c2cn3ccsc3n2)cc1,0.708
12,CCN(CC)c1ccc2oc(=O)c(C)nc2c1,19.1 (active)
13,CCOC(=O)C1CCN(C(=O)Nc2ccc(Cl)cc2)CC1,0.00389
14,CCCCn1c(SCC(=O)NCC2CCCO2)nc2ccc(N3CCOCC3)cc2c1=O (stereo not drawn),0.658
15,CCN=C1SC(CC(=O)Nc2ccc(C)cc2)C(=O)N1CC (stereo not drawn),5.15 (active)
16,CC1=NCCN1S(=O)(=O)c1ccc(Br)c(C)c1,0.66
17,CC(C)OCCCNc1ncnc2c1[nH]c1ccc(F)cc12,16.6 (active)
18,CCOC(=O)N1CC=C2C(C#N)=C(N)C(C#N)(C#N)[C@H](c3cccs3)[C@H]2C1,3.8
19,COc1ccccc1Nc1nc(N)nc(CN(C)C2CCCCC2)n1,0.169
20,NS(=O)(=O)c1ccc(NS(=O)(=O)/C=C/c2ccccc2)cc1,-0.0855
21,Cc1nnc(SCCCn2c(N3CCCCC3)nc3c2c(=O)[nH]c(=O)n3C)s1,-0.0644
22,CC(=O)Nc1ccc(S(=O)(=O)N2CCN(CCCOc3cc(C)ccc3C)CC2)cc1,-0.692
23,O=S(=O)(Nc1ccc2nc(-c3ccco3)[nH]c2c1)c1ccccc1,-0.0329
24,CN1CCN(c2ccc(NC(=O)COc3ccc(Cl)cc3Cl)cc2)CC1,-0.55

row,Structure (SMILES),B-score
1,O=C(NCc1cn2ccsc2n1)Nc1cccc(Cl)c1,-0.0716
2,CN(C)/C=C/c1c(C#N)c(=O)ncn1Cc1ccccc1,1.01
3,COc1ccc(-c2csc(N3CCN(Cc4ccc5c(c4)OCO5)CC3)n2)cc1,-0.173
4,CCCOc1ccccc1C1CC(=O)Nc2cc3c(cc21)OCO3 (stereo not drawn),4.33 (active)
5,CC(C)C[C@H](NC(=O)Nc1cccc(C(F)(F)F)c1)C(=O)O,0.0481
6,Cc1cc(NC(=O)CCC2COc3ccccc3O2)no1 (stereo not drawn),-0.76
7,COC(=O)Nc1ncc(CN2C(=O)c3ccccc3C2=O)s1,0.171
8,O=C(CN1CCN(c2nc(-c3ccccc3)cs2)CC1)NCc1ccc2c(c1)OCO2,-0.269
9,O=S(=O)(Nc1ccccn1)c1ccc(Oc2ccccc2)cc1,-0.897
10,CCOc1ccc(NCCC(=O)c2ccc3c(c2)OCO3)cc1,-0.0168
11,CCOC(=O)c1sc(NC(=O)CSc2ncccn2)c(C#N)c1C,0.288
12,COc1cc2c(cc1OC)C(c1ccc(C)o1)CC(=O)N2 (stereo not drawn),0.00289
13,O=C(COc1ccccc1)NCc1ccc2c(c1)OCO2,0.038
14,CC(C[N+](C)(C)C)OC(N)=O (stereo not drawn),67.7 (active)
15,CCOC(=O)CSc1nc2c(c(=O)n(C)c(=O)n2C)n1Cc1ccccc1F,-0.066
16,CCCCn1c(SCC(=O)NCCc2ccc(OC)c(OC)c2)nc2c1c(=O)n(C)c(=O)n2C,0.299
17,CN1CCN(S(=O)(=O)c2ccc3[nH]cc(C(=O)O)c(=O)c3c2)CC1,0.537
18,CS(=O)(=O)c1ccc2nc(NC(=O)C3CCCCC3)sc2c1,0.229
19,O=C(c1cn(-c2ccccc2)nc1-c1cccnc1)N1CCCCC1,0.178
20,O=C(CSCc1cccs1)N1CCCC1,4.57 (active)
21,CC(=O)c1ccc(-n2nnnc2SCC(=O)N2CCN(C(=O)c3ccco3)CC2)cc1,0.19
22,CCOc1cc(/C=N/O)cc(Br)c1OC,0.00429
23,c1n[nH]c(NCc2ccc3c(c2)OCO3)n1,2.68 (active)
24,CCOC(=O)C1CCCN(C(=O)Cn2ncc3c(=O)oc4ccc(C)cc4c32)C1 (stereo not drawn),-0.657
